# Data: PubChem BioAssay (NCATS)
# Results filed as inconclusive are left out. Entries that show only a call come without a potency. Activity calls are given as the source filed them. The call rests on the fitted dose curve; in most records, active means well fitted curve in the direction sought with a large enough effect; inconclusive means small, poorly fitted or top-dose-only effect, or another doubt; inactive means no such curve, though single readings can be large; an effect the other way counts as inactive or inconclusive.
# Target: Luciferin 4-monooxygenase (Photinus pyralis) (UniProt P08659)
# Experiment: Biochemical firefly luciferase enzyme assay for NPC (AID 624030);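 further: purified P. pyralis luciferase at 10 nM with luciferin and ATP substrate; nearly all actives have a fitted effect of over 70% in size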
# Settings: purified P. pyralis luciferase, luminescence, 5 min; series mostly up to 58.6 µM
# Outline: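 Purified P. pyralis luciferase at 10 nM in 50 mM Tris Acetate (final), luminescence read within 5 minutes of enzyme addition to compounds. Activity normalised to PTC124 versus DMSO; concentration-response curves classed by r2, magnitude and activity.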
# Chain of Luciferin 4-monooxygenase (Photinus pyralis) (P08659 whole entry, looked up): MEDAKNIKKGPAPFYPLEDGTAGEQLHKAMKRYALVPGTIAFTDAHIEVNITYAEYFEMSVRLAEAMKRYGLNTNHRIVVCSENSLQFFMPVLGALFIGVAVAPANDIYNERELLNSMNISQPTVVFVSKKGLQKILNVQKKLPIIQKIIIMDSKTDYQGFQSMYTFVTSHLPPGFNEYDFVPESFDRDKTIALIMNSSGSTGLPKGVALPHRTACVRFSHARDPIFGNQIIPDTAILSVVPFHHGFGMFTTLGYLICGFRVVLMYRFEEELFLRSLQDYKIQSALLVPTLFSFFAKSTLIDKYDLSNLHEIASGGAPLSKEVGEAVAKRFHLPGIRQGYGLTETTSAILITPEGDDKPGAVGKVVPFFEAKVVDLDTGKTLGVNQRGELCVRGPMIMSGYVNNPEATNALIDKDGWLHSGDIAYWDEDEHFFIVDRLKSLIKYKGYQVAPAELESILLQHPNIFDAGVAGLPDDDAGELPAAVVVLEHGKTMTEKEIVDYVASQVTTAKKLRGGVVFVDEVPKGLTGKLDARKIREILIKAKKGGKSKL
row,SMILES,Potency
1,OC(c1ccccc1)(c1ccccc1)C1CCNCC1,inactive
2,CCCCC1C(=O)NC(=O)N(C2CCCCC2)C1=O (stereo not given),inactive
3,Clc1ccc(CO/N=C(\Cn2ccnc2)c2ccc(Cl)cc2Cl)c(Cl)c1,inactive
4,COc1ccc(OC)c(CC(C)N)c1 (stereo not given),inactive
5,Cc1nnc2n1-c1sc(CCc3ccc(CC(C)C)cc3)cc1C(c1ccccc1Cl)=NC2C (stereo not given),inactive
6,Cc1c(Cl)c(=O)oc2cc(OP(=O)(OCCCl)OCCCl)ccc12,inactive
7,CN1CCc2cc(Cl)c(O)cc2[C@H]2c3ccccc3CC[C@@H]21,inactive
8,C[N+](C)(C)CCCCCCCCCC[N+](C)(C)C,inactive
9,C[C@]12Cc3nonc3C[C@@H]1CC[C@@H]1[C@@H]2CC[C@@]2(C)[C@H]1CC[C@]2(C)O,inactive
10,CC(=O)OC1(c2ccccc2)CCN(CCc2ccccc2)CC1,inactive
11,CC[C@H](O)C(C[C@H](C)N(C)C)(c1ccccc1)c1ccccc1,inactive
12,CC(Cc1ccccc1)NCc1ccccc1Cl (stereo not given),inactive
13,CCC1(c2ccccc2)CCC(=O)NC1=O (stereo not given),inactive
14,CN1C(=O)[C@@H](NC(=O)c2cc3ccccc3[nH]2)N=C(c2ccccc2)c2ccccc21,inactive
15,COc1cc(CC(C)N)c(OC)cc1Br (stereo not given),inactive
16,CCN(CC)Cc1nccn1-c1ccc([N+](=O)[O-])cc1C(=O)c1ccccc1Cl,inactive
17,COc1ccc2c(C(=O)c3ccc(Cl)cc3)c(C)n(CC(=O)O)c2c1,inactive
18,CN1C(=O)CN=C(c2ccccc2)c2cc(Cl)ccc21,inactive
19,CN(C)CCc1c[nH]c2ccccc12,inactive
20,COc1cc(CC(C)N)cc2c1OCO2 (stereo not given),inactive
21,CCC(=O)OC1(c2ccccc2)CCN(C)CC1,inactive
22,C[C@]12CC[C@H]3[C@@H](CCC4=CC(=O)CC[C@@H]43)[C@@H]1CC[C@@H]2O,inactive
23,C[C@H]1CNCCc2ccc(Cl)cc21,inactive

# Tested on: not listed separately
# Experiment: S16 Schwann cell viability assay (CellTiter-Glo assay) (AID 624031); further: nearly all actives have a fitted effect of over 70% in size; further: potency means the concentration at half of the fitted maximal effect
# Settings: S16 rat Schwann cells viability, 24 h; series mostly up to 57.5 µM
# Outline: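 Native S16 rat Schwann cells, 500-750 cells/well in DMEM with 10% FBS, dosed with compound after overnight culture and incubated 24h at 37 degree Celsius/5% CO2. Viability by CellTiter-Glo luminescence; % activity normalized to no-cell wells and DMSO-treated cells.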
row,SMILES,Potency
1,OC(c1ccccc1)(c1ccccc1)C1CCNCC1,inactive
2,Clc1ccc(CO/N=C(\Cn2ccnc2)c2ccc(Cl)cc2Cl)c(Cl)c1,inactive
3,Cc1c(Cl)c(=O)oc2cc(OP(=O)(OCCCl)OCCCl)ccc12,inactive
4,CC(Cc1ccccc1)NCc1ccccc1Cl (stereo not given),inactive
5,CCC1(c2ccccc2)CCC(=O)NC1=O (stereo not given),inactive
6,CN1C(=O)[C@@H](NC(=O)c2cc3ccccc3[nH]2)N=C(c2ccccc2)c2ccccc21,inactive
7,O=C1NCN(c2ccccc2)C12CCN(CCCC(c1ccc(F)cc1)c1ccc(F)cc1)CC2,22.8 µM (active)

# Tested on: not listed separately
# Experiment: S16 Schwann cell PMP22 intronic element firefly luciferase assay (AID 624032); further: nearly all actives have a fitted effect of over 30% in size; further: potency means the concentration at half of the fitted maximal effect
# Settings: S16 rat Schwann cells, PMP22 element FLuc, 24 h; series mostly up to 57.5 µM
# Outline: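 Rat S16 Schwann cells stably carrying firefly luciferase driven by a PMP22 intronic element, in 10% FBS, treated 24 h at 37 C. ONE-Glo luminescence normalized to PTC124 control and DMSO (0%); curves classed by r2, magnitude and activity.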
row,SMILES,Potency
1,O=C(O)c1ccc(OCCCOc2ccc(C(=O)O)cc2)cc1,inactive
2,OC(c1ccccc1)(c1ccccc1)C1CCNCC1,inactive
3,CC1CCc2cc(F)cc3c(=O)c(C(=O)O)cn1c23 (stereo not given),inactive
4,Clc1ccc(CO/N=C(\Cn2ccnc2)c2ccc(Cl)cc2Cl)c(Cl)c1,32.2 µM (active)
5,CN1C[C@H](C(=O)N[C@]2(C)O[C@@]3(O)[C@@H]4CCCN4C(=O)[C@H](Cc4ccccc4)N3C2=O)C[C@@H]2c3cccc4[nH]cc(c34)C[C@H]21,25.6 µM (active)
6,NC(=O)NNc1ccccc1,inactive
7,Cc1c(Cl)c(=O)oc2cc(OP(=O)(OCCCl)OCCCl)ccc12,12.8 µM (active)
8,Cc1cccc(C)c1NC(=O)CN1CCCC1,8.09 µM (active)
9,CN1CCc2cc(Cl)c(O)cc2[C@H]2c3ccccc3CC[C@@H]21,inactive
10,C[C@]12Cc3nonc3C[C@@H]1CC[C@@H]1[C@@H]2CC[C@@]2(C)[C@H]1CC[C@]2(C)O,14.4 µM (active)
11,CN1CCN(c2cc3c(nn2)Oc2ccccc2N3C)CC1,inactive
12,O=c1cc(CO)occ1O,16.1 µM (active)
13,CCCCCCCCCCCCOCCOCCOCCOCCOCCOCCOCCOCCOCCO,18.1 µM (active)
14,CC(Cc1ccccc1)NCc1ccccc1Cl (stereo not given),inactive
15,Clc1ccc2c(c1)CCc1cccnc1C2=C1CCNCC1,28.7 µM (active)
16,CCC1(c2ccccc2)CCC(=O)NC1=O (stereo not given),inactive
17,O=C(Oc1cccc2cccnc12)c1ccccc1,9.07 µM (active)
18,NC(N)=NN=C(/C=C/c1ccc([N+](=O)[O-])o1)/C=C/c1ccc([N+](=O)[O-])o1,7.21 µM (active)
19,CC(C)(C)C(=O)C(Oc1ccc(Cl)cc1)n1ccnc1 (stereo not given),2.03 µM (active)
20,COc1cc(C(=S)N2CCOCC2)ccc1O,5.1 µM (active)
